Source: PubChem
INS-1E GSIS act: GLuc luminescence reporter in INS-1E cells, primary screen for activators of glucose-dependent secretion of insulin | INS-1E GLuc reporter insulin secretion, 2-3 h | activation, % at 16.6 µM | 370,000 compounds, 0.61% hits;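 active means lowest replicate activation of at least 40%, so every replicate reaches that level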;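 further: 0% = median of neutral control wells and 100% = median of IBMX positive control wells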
C2C12 statin: protects C2C12 myotubes from simvastatin toxicity. ATP luminescence, 48 h; scaled: DMSO 0, geranylgeraniol control 100. rescue of ATP level, % at 7.49 µM. 330,000 compounds, 0.78% hits;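 active means mean ATP rescue above about 67%, or every replicate alone reaching that limit, limit read from the data, passing the limit was not always enough; inconclusive means no clear call, values can overlap the other calls; inactive means mean under the limit and some replicate under it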;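 further: myotubes were challenged with 10 µM simvastatin during compound exposure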
EWS-Fli inh: blocks EWS/Fli oncoprotein-driven transcription; A673 NR0B1-luciferase reporter, viability-normalised; inhibition, % at 12.6 µM; 350,000 compounds, 0.67% hits;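 active means mean inhibition of at least 50% after viability correction, with every replicate also passing that limit; inconclusive means mean reaches 50% but only one of two replicates passes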;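 further: firefly luciferase signal divided by Alamar Blue viability fluorescence both relative to DMSO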
miR122 inh: miR-122 inhibition in Huh7 cells; Huh7 miR-122 Renilla luciferase sensor, 48 h; neutral wells = 0, positive control = 100; activation (reporter increase), % at 12.5 µM; 340,000 compounds, 0.3% hits;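 active means mean replicate activation score at least 90 and every replicate individually at or above 90; inconclusive means only one of the two criteria met; inactive means neither criterion met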;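 further: higher luciferase means less miR-122 activity so hits act as miR-122 inhibitors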
HIV Env fusion: inhibitors of HIV Env-mediated cell fusion; AID 651610; 360,000 compounds, 1.1% hits; HeLa-JRFL Env/CEM21 cell fusion, luciferase; inhibition, % at 12.3 µM;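 active means mean replicate inhibition score of at least 50 and every replicate individually at or above 50; inconclusive means only one of the two criteria met; inactive means mean below 50 and not all replicates reaching 50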;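 further: 0% = plate neutral controls and 100% = maraviroc near 300 nM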
PAX8 inh HTS: lowers PAX8-driven luciferase in RMG-I cells; RMG-I TPO-luciferase reporter, SteadyGlo, 24 h; inhibition, % at 12.6 µM; 360,000 compounds, 1.2% hits; AID 652154;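 active means mean replicate inhibition at least 60% with every replicate also reaching 60%; inconclusive means only one of the two criteria is met; inactive means mean below 60% and not all replicates reaching 60%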;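 further: luciferase light reporting Pax8 driven TPO promoter activity; plate controls were median of neutral control wells for no effect and mitoxantrone controls for full effect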
Starred values were filed as active, the others as inactive; ? = inconclusive; . = no result shown; ! = repeats disagree; [ ] = dose if it differs, or a comment. This is a sample that favours compounds with a hit; in the whole collection about 3.1% have one here.

SMILES	INS-1E GSIS act	C2C12 statin	EWS-Fli inh	miR122 inh	HIV Env fusion	PAX8 inh HTS
C[C@H](CO)N1C[C@H](C)[C@@H](CN(C)C(=O)C2CC2)Oc2cc(C3=CCCCC3)ccc2S1(=O)=O	-10	-16	11	24[16.7 µM]	-25[16.7 µM]	.
O=C(COc1ccc(Cl)cc1)NCCS(=O)(=O)N1CCN(c2ccccc2F)CC1	41*	13	-6	-9	0	18
CCOc1cccc2sc(NC(=O)CCS(=O)(=O)c3ccccc3)nc12	2	3	2	5	-17	87*
CCn1c(=O)n(CC(=O)NCc2ccco2)c(=O)c2ccccc21	.	3	.	4	.	.
Cc1noc(C)c1S(=O)(=O)Nc1cccc2c1O[C@@H](CN(C)Cc1ccc(-c3ccccc3)cc1)[C@@H](C)CN([C@H](C)CO)C2=O	-15	.	-9	1[16.7 µM]	-16[16.7 µM]	.
O=C(NCCc1ccc(Cl)cc1)c1cc2ccccn2n1	4	.	-34	.	-7	-41
CCCCNS(=O)(=O)c1ccc2nc(-c3cccnc3)cc(C(=O)NC3CC3)c2c1	16	-1	-2	53	-1	-30
O=C(NCCCN1CCCCC1)c1ccc2c(c1)NC(=O)C(N1CCCCC1)S2 (configuration not stated)	.	.	.	-1	.	.
Cc1noc(C)c1S(=O)(=O)N(C)C[C@@H]1OCCCC[C@@H](C)Oc2ccc(NC(=O)CCCN(C)C)cc2C(=O)N([C@H](C)CO)C[C@H]1C	8	.	1	1[16.7 µM]	-25[16.7 µM]	9
COc1ccccc1NC(=O)N1CCCCN2[C@H](CO)[C@H](c3ccc(-c4ccccc4)cc3)[C@H]2C1	.	.	-7	6[16.7 µM]	.	44
Cc1ccc(NC2=C/C(=N/S(=O)(=O)c3cccs3)c3ccccc3C2=O)cc1	.	.	25	.	74*	53
Cc1ccc(C)c(NC(=O)C2CC3c4ccccc4C2c2ccccc23)c1 (configuration not stated)	.	130*	.	-3	.	.
Cc1ccc(S(=O)(=O)N(C)C[C@@H]2Oc3c(NC(=O)c4ccc(-c5nccs5)cc4)cccc3C(=O)N([C@@H](C)CO)C[C@@H]2C)cc1	13	-21	-6	4[16.7 µM]	-36[16.7 µM]	95*
COc1cccc(S(=O)(=O)Nc2ccc3c(c2)[C@H]2C[C@H](CC(=O)NCc4ccc(Cl)cc4)O[C@@H](CO)[C@H]2O3)c1	-26	0	3	-2[16.7 µM]	57*[16.7 µM]	31
S=c1nc[nH]c2c1[nH]c1ccc(Cl)cc12	.	.	-2	.	69*	-34
CO[C@@H]1CN(C)C(=O)c2cc(NC(=O)c3ccc(Oc4ccccc4)cc3)ccc2OC[C@@H](C)N(C(C)=O)C[C@H]1C	-18	9	11	.	21[16.7 µM]	.
CCC(CC)NC(=O)COC(=O)c1ccc(OCC(=O)Nc2ccccc2OC)c(OC)c1	.	67*	.	-10	-37	7
CN1C(=O)c2cc(NC(=O)C3CCCC3)ccc2OC[C@@H]2O[C@@H](CC(=O)NCc3ccccc3F)CC[C@H]21	-11	.	0	.	.	-15
C[C@H](c1ccccc1)N1C[C@@H](COCc2ccccc2)Oc2cccc(N3CCCCC3)c2S1(=O)=O	-31	.	10	.	59*	13
CC(=O)Nc1sc(N/N=C\c2cccc(Cl)c2)nc1-c1cccs1	68*	.	.	.	.	.
O=C(NN=Cc1ccccc1Cl)c1cccc2ccccc12	80*	.	-10	.	3	8
C[C@H]1CCCCO[C@@H](CN(C)Cc2ccc(C(F)(F)F)cc2)[C@@H](C)CN([C@@H](C)CO)C(=O)c2cc(NC(=O)Nc3ccc4c(c3)OCO4)ccc2O1	1	.	-14	-6[16.7 µM]	86*[16.7 µM]	80*
COc1ccc(CNc2oc(COc3ccc(Cl)cc3)nc2C#N)cc1	.	25	.	7	?	.
